Compound activity from PubChem BioAssay.
DT40 TDP1 CPT – DT40-hTDP1 cell growth loss with CPT | chicken DT40 Tdp1-/-;hTDP1 cells + 20 nM CPT, ATP luminescence, 48 h | Potency, µM (series often up to 46.2 µM), most hits filed as inhibitors | AID 686979 | 420,000 tested, 12% active; further: nearly all actives have a fitted effect of over 55% in size
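Chicken DT40 Tdp1-/- cells stably complemented with human TDP1 were seeded at 400 cells/well in medium containing 20 nM camptothecin, exposed to pin-transferred compounds, and grown at 37 °C for at least 48 hr. Viability was read as ATP luminescence.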
ClpP mod – qHTS Assay for Activators of ClpP; purified B. subtilis ClpP, FRET peptide cleavage, 20 min; ATP-dependent Clp protease proteolytic subunit (Bacillus subtilis (strain 168)), P80244; Potency, µM (highest dose often 57.5 µM); 340,000 tested, 1.9% active; active means well fitted falling curve with a large enough effect; inconclusive means small, poorly fitted or top-dose-only effect; inactive means no such curve, though single readings can be large or run the other way; further: the source files actives as falling curves though it sought activators and does not explain the sign; nearly all actives have a fitted effect of over 65% in size
Target sequence (P80244 whole entry, looked up): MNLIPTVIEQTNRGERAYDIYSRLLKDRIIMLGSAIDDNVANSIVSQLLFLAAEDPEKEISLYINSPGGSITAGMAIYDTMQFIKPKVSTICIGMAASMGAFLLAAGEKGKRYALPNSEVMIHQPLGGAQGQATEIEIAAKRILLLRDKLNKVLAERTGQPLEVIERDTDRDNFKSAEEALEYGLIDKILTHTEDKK
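Purified B. subtilis ClpP, 10 microg/mL final in Tris/HCl pH8 with KCl, BSA, glycerol and Tween-20, cleaved an Abz/nitrotyrosine-quenched decapeptide. Fluorescence (ex 320, em 430) was read at 0 and 20 min at room temperature. Delta was normalized to 5.8 microM ADEP and DMSO/no-enzyme controls.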
DT40 TDP1 no CPT – qHTS for Inhibitors of human tyrosyl-DNA phosphodiesterase 1 (TDP1): qHTS in cells in absence of CPT; DT40 Tdp1-/- hTDP1 cells, no CPT, ATP luminescence, 48 h; Potency, µM (top dose mostly 46.2 µM), most hits filed as inhibitors; 420,000 tested, 15% active; AID 686978, 2013; further: nearly all actives have a fitted effect of over 55% in size
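Stably hTDP1-transfected Tdp1-null chicken DT40 cells were treated with library compounds minus camptothecin and grown for at least 48 hr at 37 °C, after which cellular ATP was quantified by luminescence.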
TDP1 inh – TDP1 (human) enzyme inhibition. Q9NUW8. recombinant TDP1, AlphaScreen DNA substrate cleavage. 350,000 tested, 0.28% active. AID 485290. Potency, µM (top dose mostly 130 µM), usual class: inhibitors; further: nearly all actives have a fitted effect of over 40% in size
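Steps: enzyme plus compound, 15 min RT; add biotin/phosphotyrosine-FITC oligonucleotide (15 nM final), react 5 min; add donor/acceptor beads (10 ug/ml final), 10 min; read AlphaScreen. Tdp1 at 1 nM final.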
Hits are given with their value; ! = a repeat was not active; [ ] = remark or other dose. Only some compounds are listed: those with a hit (about 17% of all), similar ones and a draw of the others. Unless noted, the call rests on the fitted dose curve; in most records, active means well fitted curve in the direction sought with a large enough effect; inconclusive means small, poorly fitted or top-dose-only effect, or another doubt; inactive means no such curve, though single readings can be large; an effect the other way counts as inactive or inconclusive.

What do the screens show for `COc1ccc(OC)c(C(O)c2ncc(-c3ccccc3OC)[nH]2)c1` (stereo not drawn)?
DT40 TDP1 CPT: inconclusive; ClpP mod: inactive; DT40 TDP1 no CPT: inconclusive

How did Cc1cccc(C(=O)OCC(=O)c2c(N)n(CC(C)C)c(=O)n(C)c2=O)c1[N+](=O)[O-] do in these assays?
DT40 TDP1 CPT: inconclusive; DT40 TDP1 no CPT: 18µM

Results for CCOc1cc(Br)c(CC(=O)NC2CCCCCC2)cc1OCC ?
DT40 TDP1 CPT: inconclusive; DT40 TDP1 no CPT: 20.6µM

How did CCOC(=O)c1nn(-c2cccc(C)c2)c2nc(-c3ccccc3)c(C#N)c(=O)n12 do in these assays?
DT40 TDP1 CPT: inconclusive; ClpP mod: 31.6µM; DT40 TDP1 no CPT: inconclusive; TDP1 inh: inactive

Results for O=C(c1cc(-c2ccncc2)nc2ccc(Br)cc12)N1CCN(Cc2ccc3c(c2)OCO3)CC1 ?
DT40 TDP1 CPT: inconclusive; ClpP mod: inactive; DT40 TDP1 no CPT: 23.1µM; TDP1 inh: inactive

What do the screens show for `Cc1ccc(OCCC(=O)OCC(=O)c2c(N)n(CC(C)C)c(=O)n(C)c2=O)cc1`?
DT40 TDP1 CPT: inconclusive; ClpP mod: inactive; DT40 TDP1 no CPT: inconclusive; TDP1 inh: inactive

How did CCN(c1ccc2c(c1)OCO2)S(=O)(=O)c1cc(Br)cc2c1N(C(C)=O)CC2 do in these assays?
DT40 TDP1 CPT: inconclusive; ClpP mod: inactive; DT40 TDP1 no CPT: inconclusive; TDP1 inh: inactive

How did O=C(OCC1CO1)C1CCCCC1C(=O)OCC1CO1 (stereo not drawn) do in these assays?
TDP1 inh: inactive

How did CC(=NNC(=S)N1CC2CCC(CC2)C1)c1cnccn1 do in these assays?
DT40 TDP1 CPT: inactive; ClpP mod: inactive; DT40 TDP1 no CPT: inactive

Results for CC(C)Cn1c(O)c(N=NC(=O)c2cccc(S(=O)(=O)N3CCCCC3)c2)c2ccccc21 ?
DT40 TDP1 CPT: 16µM; ClpP mod: inactive; DT40 TDP1 no CPT: 13µM; TDP1 inh: inactive

How did O=C(CCCn1c(=O)[nH]c2ccccc2c1=O)Nc1ccc(F)cc1 do in these assays?
DT40 TDP1 CPT: inactive; ClpP mod: inactive; DT40 TDP1 no CPT: inactive; TDP1 inh: inactive

Results for CC(C)(c1ccccc1)c1ccc(OCCN2CCOCC2)cc1 ?
DT40 TDP1 CPT: inconclusive; ClpP mod: inactive; DT40 TDP1 no CPT: 16.4µM

Results for CCCCCCCCCCCNC(=O)c1ccoc1C ?
DT40 TDP1 CPT: 20.6µM; ClpP mod: inactive; DT40 TDP1 no CPT: 18.4µM; TDP1 inh: inactive

Results for Cc1ccc(C(=O)NC(=S)Nc2cccc3c(C)cc(C)nc23)cc1 ?
DT40 TDP1 CPT: inconclusive; ClpP mod: inactive; DT40 TDP1 no CPT: 21µM; TDP1 inh: inactive

How did CC(=O)NC(CC(=O)NNC(=O)c1cc2ccccc2cc1O)c1ccccc1 (stereo not drawn) do in these assays?
DT40 TDP1 CPT: inconclusive; ClpP mod: inactive; DT40 TDP1 no CPT: inconclusive

How did CN(Cc1ccccc1)S(=O)(=O)c1ccc(C(=O)Nc2nnc(C3CC3)o2)cc1 do in these assays?
DT40 TDP1 CPT: 15µM; ClpP mod: inactive; DT40 TDP1 no CPT: 21µM; TDP1 inh: inactive

Results for C=CCC(NCc1ccccc1)c1ccc(Cl)cc1 (stereo not drawn) ?
DT40 TDP1 CPT: inconclusive; ClpP mod: inactive; DT40 TDP1 no CPT: 13µM; TDP1 inh: inactive

Results for Cc1nc(NC(=O)C2CCCC2)sc1Cc1ccc2c(c1)OCO2 ?
DT40 TDP1 CPT: inconclusive; DT40 TDP1 no CPT: inconclusive; TDP1 inh: inactive

What do the screens show for `COc1ccc(NC(=O)CSc2nc(-c3cccs3)cc(C(F)(F)F)n2)cc1OC`?
DT40 TDP1 CPT: 4.6µM; ClpP mod: inactive; DT40 TDP1 no CPT: 2.3µM; TDP1 inh: inactive

How did O=C(c1cccc(S(=O)(=O)N2CCc3ccccc32)c1)N1CCN(c2ccccc2)CC1 do in these assays?
DT40 TDP1 CPT: inconclusive; DT40 TDP1 no CPT: 29µM; TDP1 inh: inactive

How did O=C(Nc1ccc2oc(-c3cccc4c(Br)cccc34)nc2c1)c1cccc(Cl)c1 do in these assays?
DT40 TDP1 CPT: inactive; ClpP mod: inactive; DT40 TDP1 no CPT: inconclusive; TDP1 inh: inactive[12.3 µM]

How did CC(C)(C)OC(=O)NCCCC[C@H](NC(=O)c1[nH]cnc1C(=O)N[C@@H](Cc1ccccc1)C(=O)OC(C)(C)C)C(=O)OC(C)(C)C do in these assays?
DT40 TDP1 CPT: 21µM; ClpP mod: inactive; DT40 TDP1 no CPT: 9.2µM; TDP1 inh: inactive

What do the screens show for `Cc1ccc(C2=C(O)C(=O)C(c3ccc(C)cc3)=C(O)C2=O)cc1`?
DT40 TDP1 CPT: inconclusive; ClpP mod: inactive; DT40 TDP1 no CPT: 12µM

Results for CC(C)c1cc(-c2cc(-c3ccccc3)on2)nc(NC2CCCC2)n1 ?
DT40 TDP1 CPT: inconclusive; ClpP mod: inconclusive; DT40 TDP1 no CPT: inconclusive; TDP1 inh: inactive

Results for O=C(NCc1ccc(F)cc1)c1c(O)nc2ccccn2c1=O ?
DT40 TDP1 CPT: inconclusive; ClpP mod: inactive; DT40 TDP1 no CPT: 21µM; TDP1 inh: inactive

How did COc1ccc2[nH]c(=O)c3c(c2c1)OC(C)(C)C=C3 do in these assays?
DT40 TDP1 CPT: 15µM; ClpP mod: inactive; DT40 TDP1 no CPT: 15µM; TDP1 inh: inactive

What do the screens show for `O=C(N/N=C/c1ccc(OCCCF)cc1)c1ccc(C(F)(F)F)cc1`?
DT40 TDP1 CPT: inactive; DT40 TDP1 no CPT: inactive; TDP1 inh: inactive

Results for COc1ccc(NC(=O)CN(c2ccc(F)cc2)S(=O)(=O)c2ccccc2)c(OC)c1 ?
DT40 TDP1 CPT: inconclusive; ClpP mod: inactive; DT40 TDP1 no CPT: inconclusive; TDP1 inh: inactive

How did Cc1onc(-c2ccccc2Cl)c1C(=O)N(C)C1CCCCC1 do in these assays?
DT40 TDP1 CPT: 4.61µM; ClpP mod: inactive; DT40 TDP1 no CPT: 3.66µM; TDP1 inh: inactive

What do the screens show for `O=C(Nc1nc(-c2ccc3c(c2)OCCO3)cs1)C1CC(=O)N(c2ccc3c(c2)OCCO3)C1` (stereo not drawn)?
DT40 TDP1 CPT: 11µM; ClpP mod: inactive; DT40 TDP1 no CPT: inconclusive; TDP1 inh: inactive

Results for Oc1cc(O)c(/C=C/c2ccnc3ccccc23)c(O)c1 ?
DT40 TDP1 CPT: inactive; ClpP mod: inactive; DT40 TDP1 no CPT: inactive

How did COc1ccc(-c2noc(CSc3nnc(-c4ccccc4)n3C)n2)cc1 do in these assays?
DT40 TDP1 CPT: 23µM!; ClpP mod: inactive; DT40 TDP1 no CPT: 15µM!; TDP1 inh: inactive

Results for Cc1ccc(-c2cc3nc(NCCOc4ccccc4Cl)n(C)c(=O)c3s2)cc1 ?
DT40 TDP1 CPT: inconclusive; ClpP mod: inactive; DT40 TDP1 no CPT: inactive
